Screening data deposited in PubChem BioAssay by Broad Institute.
C diff HTS – C. difficile growth inhibition. AID 1259249. 0.25% of 86,000 active. Clostridium difficile clinical isolate growth, OD600, 24 h; stronger effect = lower value. growth activity, negative = inhibition, % at 16 µg/mL (by protocol);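 active means mean growth activity at or below -80% and every replicate also at or below -80%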;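 further: 0% = DMSO wells and -100% = levofloxacin 16 µg/mL wells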
* hit, by the source's call; ! = a repeat was not active. This is one part of a sample in which hits are shown more often than they occur.

SMILES	C diff HTS
C[C@H](CO)N1C[C@H](C)[C@H](CN(C)Cc2ccc(C(=O)Nc3ccccc3N)cc2)Oc2c(NS(=O)(=O)c3cn(C)cn3)cccc2C1=O	2.0
O=C(Nc1cc(F)ccc1F)N1CCCCN2[C@@H](CO)[C@@H](c3ccc(C4=CCCCC4)cc3)[C@@H]2C1	-95.4*
COc1ccc2c3c(n(C)c2c1)[C@H](CO)N(C(=O)CC1CC1)CC31CN(C(=O)CC2CC2)C1	-3.6
CO[C@@H]1CN(C)C(=O)c2cc(NC(=O)Nc3ccc(Cl)c(Cl)c3)ccc2OC[C@H](C)NC[C@H]1C	-98.4*
CO[C@@H]1CN(C)C(=O)c2cc(NC(C)=O)ccc2OC[C@H](C)N(Cc2cncnc2)C[C@H]1C	-0.6
Cc1ccccc1-c1ccc(C2[C@@H]3CN(S(=O)(=O)c4ccccc4C)C[C@H]2N3)cc1 (stereo partly specified)	-98.4*!
C[C@H]1CCCCO[C@H](CN(C)CC2CC2)[C@@H](C)CN([C@@H](C)CO)C(=O)c2cc(NC(=O)Nc3ccc(C(F)(F)F)cc3)ccc2O1	-0.3
CNC[C@@H]1Oc2ncc(C#Cc3cccc(F)c3)cc2C(=O)N([C@H](C)CO)C[C@@H]1C	9.2
COc1cccc(CN2[C@@H](CO)[C@H](c3ccccc3)C23CN(C(=O)C2CCCC2)C3)c1	4.6
CO[C@H]1CN(C)C(=O)c2ccc(NC(=O)Nc3cc(Cl)cc(Cl)c3)cc2OC[C@@H](C)NC[C@@H]1C	8.4
CC(=O)N[C@H]1CC[C@H](CCNC(=O)Nc2ccc(C(F)(F)F)cc2)O[C@H]1CO	-94.9*
O=C(Nc1ccc(C(F)(F)F)cc1)N1[C@@H]2CNC[C@H]1C2c1ccc(-c2ccccc2)cc1 (stereo partly specified)	-98.9*!
COc1ccc2c3c(n(C)c2c1)[C@H](CO)N(C(=O)c1cnccn1)CC31CN(C(=O)c2cnccn2)C1	3.2
O=C(C1CCOCC1)N1CC(=O)N2[C@H](CO)[C@H](c3ccc(C#CC4CCCC4)cc3)[C@@H]2C1	-4.7
CO[C@H]1CN(C)C(=O)c2cc(NC(=O)Nc3ccccc3)ccc2OC[C@@H](C)NC[C@@H]1C	-0.7
O=C(NCC[C@H]1CC[C@@H](NC(=O)C2CC2)[C@H](CO)O1)Nc1ccc(C(F)(F)F)cc1	19.8
Cc1nc(S(=O)(=O)N2CCN(Cc3ccc(OCCO)cc3)CC2)cn1C	6.7
CN1[C@@H]2c3ccc(-c4cncnc4)c(=O)n3C[C@@H]2[C@@H](CO)[C@@H]1C(=O)N1CCc2ccccc2C1	0.8
COc1ccc(C#Cc2ccc([C@H]3[C@@H](CO)N4CCCCN(C(=O)Nc5cccc(F)c5)C[C@H]34)cc2)cc1	-88.5*
COc1ccc(CN(C)C[C@H]2Oc3ccc(NS(=O)(=O)c4c(C)noc4C)cc3CC(=O)N([C@H](C)CO)C[C@@H]2C)cc1	7.5
C[C@@H]1CN([C@@H](C)CO)C(=O)c2cc(NS(=O)(=O)c3ccc(F)cc3)ccc2O[C@@H](C)CCCCO[C@H]1CN(C)S(=O)(=O)c1ccc(F)cc1	-3.4
Cc1ccc(S(=O)(=O)N2C[C@@H]3N[C@H](C2)C3c2ccc(/C=C/c3ccccc3)cc2)cc1 (stereo partly specified)	-95.4*!
CCCNC(=O)C[C@H]1CC[C@@H]2[C@H](COC[C@H](O)CN2C(=O)Nc2ccc(Cl)c(Cl)c2)O1	-100.7*!
Cc1ccccc1-c1ccc(C2[C@@H]3CN(S(=O)(=O)c4ccccc4)C[C@H]2N3)cc1 (stereo partly specified)	-12.8
CCC(=O)N(C)C[C@@H]1Oc2cc(-c3cccc(F)c3)ccc2S(=O)(=O)N([C@H](C)CO)C[C@H]1C	-2.5
SMILES	C diff HTS
C[C@H]1CN([C@@H](C)CO)C(=O)c2cc(C#CCN(C)C)cnc2O[C@@H]1CN(C)Cc1cccc(F)c1	7.5
CCC(=O)N1[C@H](CO)[C@@H](c2ccccc2)C12CN(C(=O)c1cnccn1)C2	2.3
CO[C@H]1CN(C)C(=O)c2cc(NC(=O)Nc3ccc(Cl)cc3)ccc2OC[C@H](C)NC[C@H]1C	-1.3
CCC(=O)N1CC2(C1)[C@H](c1ccc(-c3ccc(F)cc3)cc1)[C@@H](CO)N2C(=O)CC	-10.0
O=C(Nc1cccc(F)c1)N1CCCCN2[C@H](C1)[C@@H](c1ccc(C#Cc3ccccc3)cc1)[C@@H]2CO	2.7
COCC(=O)Nc1ccc2c(c1)[C@@H]1C[C@@H](CC(=O)O)O[C@H](CO)[C@@H]1O2	5.7
Fc1cccc(-c2ccc(C3[C@@H]4CN(Cc5cccnc5)C[C@H]3N4)cc2)c1 (stereo partly specified)	-6.2
COc1ccc(C#Cc2ccc([C@H]3[C@H]4CN(Cc5ccccc5F)CCCCN4[C@H]3CO)cc2)cc1	0.1
CO[C@@H]1CN(C)C(=O)c2ccc(NS(C)(=O)=O)cc2OC[C@H](C)N(Cc2cccnc2)C[C@H]1C	0.4
CO[C@@H]1CN(C)C(=O)c2ccc(NC(=O)C3CCCC3)cc2OC[C@@H](C)N(C(C)=O)C[C@@H]1C	2.9
Cc1ccc(-c2ccc([C@H]3[C@@H](CO)N4CCCCN(C(=O)Nc5cccc(F)c5)C[C@H]34)cc2)cc1	-96.3*
COc1ccc2c3c(n(C)c2c1)[C@H](CO)N(C)CC31CN(C(=O)CN2CCOCC2)C1	-2.6
O=S(=O)(c1ccc(-c2ccccc2)cc1)N1C[C@@H]2N[C@H](C1)C2c1ccc(-c2ccccc2)cc1 (stereo partly specified)	12.6
CO[C@H]1CN(C)C(=O)c2cc(NC(=O)Nc3ccc(Cl)cc3)ccc2OC[C@H](C)NC[C@@H]1C	-4.1
COc1ccc(CN(C)C[C@@H]2OCCCC[C@@H](C)Oc3ccc(NC(=O)Cc4ccccc4)cc3C(=O)N([C@@H](C)CO)C[C@H]2C)cc1	-0.3
CC(C)CC#Cc1cnc2c(c1)C(=O)N([C@H](C)CO)C[C@@H](C)[C@@H](CN(C)C(=O)c1ccc3c(c1)OCO3)O2	0.6
C[C@H](CO)N1C[C@H](C)[C@@H](CN(C)CC2CCCCC2)OCCCC[C@H](C)Oc2ccc(NC(=O)Nc3ccc(C(F)(F)F)cc3)cc2C1=O	-74.1
O=C(C[C@@H]1CC[C@@H]2[C@H](COC[C@H](O)CN2C(=O)Nc2ccc(Cl)c(Cl)c2)O1)NCc1ccc(Cl)cc1	-61.0
COc1ccc2c3c([nH]c2c1)[C@H](CO)N(C(=O)C1CCCCC1)CC31CCN(Cc2nccs2)CC1	-2.5
CCC(=O)N[C@H]1CC[C@@H](CCNC(=O)Nc2ccc(F)cc2)O[C@@H]1CO	6.7
CO[C@H]1CN(C)C(=O)c2ccc(NC(=O)Nc3cc(Cl)cc(Cl)c3)cc2OC[C@H](C)NC[C@H]1C	-95.7*
COc1ccccc1S(=O)(=O)N1C[C@@H]2N[C@H](C1)C2c1ccc(-c2ccccc2C)cc1 (stereo partly specified)	48.9
COc1ccccc1C#Cc1ccc2c(c1)[C@H]1NCC[C@H]1[C@@H](CO)N2	-0.3
O=S(=O)(c1ccc(F)cc1)N1CC[C@@H]2[C@@H](CO)Nc3ccc(C#Cc4cccc(F)c4)cc3[C@@H]21	36.0
N#Cc1cccc(-c2ccc3c(c2)[C@H]2[C@H](CCN2Cc2cncnc2)[C@H](CO)N3)c1	-10.7
OC[C@@H]1Nc2ccc(C#Cc3cccc(F)c3)cc2[C@@H]2NCC[C@H]12	-97.6*
